# In PubChem BioAssay:
# Active and inactive are the calls of the source.
# Columns and labels:
# [1] = A549 cell viability effects, profiling panel, calcein-AM fluorescence, 48 h, basal (AID 1162); conditions: higher = more signal
# [2] = adipocyte viability effects, profiling panel, cell-based, 3T3-L1 adipocytes, calcein-AM fluorescence, 48 h, basal (AID 1163); conditions: 3T3-L1 adipocytes viability, higher = more signal
# [3] = HepG2 cell viability effects, profiling panel, calcein-AM fluorescence, 48 h, basal (AID 1164); conditions: higher = more signal
# [4] = MM1S cell viability effects, profiling panel, calcein-AM fluorescence, 48 h, basal (AID 1165); conditions: higher = more signal;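 note: viability of MM1S multiple myeloma cells under basal unstimulated conditions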
# [5] = basal RPMI8226 viability, no added stimulus, profiling panel, cell-based, calcein-AM fluorescence, 48 h, PK04 Diversity Set (AID 1166); conditions: RPMI8226 myeloma viability, higher = more signal;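 note: cells grown under basal conditions without added stimulus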
# [6] = basal HepG2 mitochondrial membrane potential changes, profiling panel, cell-based, JC-1 fluorescence, 24 h, 100 nL compound (AID 1167); conditions: higher = more signal
# [7] = basal 3T3-L1 adipocyte mitochondrial potential changes, profiling panel, cell-based, JC-1 fluorescence, 3T3-L1 adipocytes, 24 h, 100 nL compound (AID 1168); conditions: JC-1 mitochondrial fluorescence, higher = more signal, called active from +8 up or from −8 down
# [8] = basal RPMI8226 mitochondrial membrane potential changes, profiling panel, cell-based, JC-1 fluorescence, 24 h, 100 nL compound (AID 1169); conditions: RPMI8226 myeloma, JC-1 mitochondrial potential fluorescence, higher = more signal
# [9] = basal MM1S mitochondrial membrane potential changes, profiling panel, cell-based, JC-1 fluorescence, 24 h, 100 nL compound (AID 1170); conditions: higher = more signal
# [10] = A549 lung cancer cell viability effects, profiling panel, resazurin fluorescence, 24 h, PK04 Diversity Set (AID 1171); conditions: higher = more signal, called active from +8 up or from −8 down
# Note: test concentration not given here.
Structure (SMILES),z-score [1],z-score [2],z-score [3],z-score [4],z-score [5],z-score [6],z-score [7],z-score [8],z-score [9],z-score [10]
Cc1ccc(S[C@]2(C(=O)NCC(F)(F)F)CC(=O)N(Cc3ccccc3C(F)(F)F)[C@@H]2c2ccc(CO)cc2)cc1,-0.859,0.0909,-0.768,-1.04,0.0646,-0.523,0.0107 (inactive),0.0145,-0.594,0.413 (inactive)
NC(=O)N1C(=O)C2C(C1=O)C1C=C(CCCO)C2C(c2ccc(CN3CCCC3)cc2)N1Cc1cc2c(cc1Br)OCO2 (stereo not given),-1.05,0.201,-0.623,-0.0321,0.124,-0.595,-0.472 (inactive),0.159,0.322,-0.855 (inactive)
COCCOC(=O)N1C(=O)[C@@]2(c3cc(C#CCC(C(=O)OC)C(=O)OC)ccc31)[C@H](C(N)=O)[C@H]1C(=O)O[C@H](c3ccccc3)[C@H](c3ccccc3)N1[C@@H]2c1ccc(O)cc1,-0.181,-0.187,-1.52,-3.37,-4.02,-0.864,2.05 (inactive),-1.19,-2.07,0.163 (inactive)
CC1CC/C=C\[C@H]2OC34C=CCN(Cc5ccccc5)C(=O)[C@H]3N(CCCCCCO)C(=O)[C@@H]4C2C(=O)O1 (stereo not given in full),1.3,0.221,0.881,1.41,0.0497,0.0727,-0.0479 (inactive),0.62,1.34,0.919 (inactive)
CN(C)CCCC[C@@H]1NC(=O)[C@H]2C[C@@H](C(=O)O)[C@@H](c3ccc(O)cc3)N2C1=O,0.151,1.73,0.326,-1.24,-0.817,-0.0533,0.419 (inactive),-0.693,0.38,-0.569 (inactive)
CC1CC/C=C\[C@H]2OC34C=CCN(Cn5nnc6ccccc65)C(=O)[C@H]3N(CCCCCCO)C(=O)[C@@H]4C2C(=O)O1 (stereo not given in full),0.264,-0.0662,0.91,1.95,0.456,1.63,0.53 (inactive),0.8,-0.657,0.0188 (inactive)
CC(C)c1nc2cc(Br)ccc2c(=O)o1,-0.374,0.124,-1.32,0.345,-0.262,-0.0593,0.316 (inactive),0.593,-0.259,0.0924 (inactive)
CN(C)CCCCNC(=O)[C@H]1C[C@H]2C(=O)NCC(=O)N2[C@H]1c1ccc(O)cc1,-0.685,0.364,-0.239,0.34,-0.0681,-0.253,-0.324 (inactive),0.347,-0.371,1.05 (inactive)
COCCOC(=O)N1C(=O)[C@@]2(c3cc(C#CCC(C(=O)OC)C(=O)OC)ccc31)[C@H](C(=O)Nc1nc3ccccc3s1)[C@H]1C(=O)O[C@H](c3ccccc3)[C@H](c3ccccc3)N1[C@@H]2c1ccc(O)cc1,-0.857,0.401,-0.277,0.0422,-0.23,-2.45,-2.24 (inactive),0.467,0.258,0.677 (inactive)
COCCCNC(=O)[C@@]1(CCC(=O)OC(C)(C)C)COC(c2ccc(OCCCO)cc2)=N1,-0.487,0.129,-0.642,-1.43,-0.24,0.195,-1.05 (inactive),-0.438,0.012,2.45 (inactive)
O=C1[C@H]2C=C(I)[C@H](C[C@@H]2OCCCCCCO)[C@@]12CO2,0.249,-0.0741,-0.394,-1.22,-0.273,-1.58,0.0285 (inactive),-0.264,-0.571,0.339 (inactive)
CC(C)(C)N1CC=CC23O[C@@H]4C=CCCOC(=O)C4[C@H]2C(=O)N(CCCCCCO)[C@@H]3C1=O (stereo not given in full),0.0905,-2.98,0.952,1.35,0.229,0.212,-0.501 (inactive),-0.0402,-0.516,-0.523 (inactive)
C=C(COC)C(=O)CC[C@@H](OC(C)=O)c1ccccc1OCCO,0.177,1.37,-0.601,-3.28,-1.75,0.143,-0.22 (inactive),-0.557,-1.82,0.837 (inactive)
COCCOC(=O)N1C(=O)[C@@]2(c3cc(C#CC4(O)CCCCCC4)ccc31)[C@H](c1ccc(O)cc1)N1[C@H](c3ccccc3)[C@H](c3ccccc3)OC(=O)[C@H]1[C@@H]2C(=O)N1CCCCCCC1,0.717,-0.854,0.98,-0.615,-1.83,-0.442,-0.943 (inactive),-1.01,0.0446,-0.178 (inactive)
